PubChem BioAssay (NCATS)
Inconclusive results are not listed. A call without a number means that no potency is given here. Calls of active or inactive are those of the source. Unless noted, the call rests on the fitted dose curve; in most records, active means well fitted curve in the direction sought with a large enough effect; inconclusive means small, poorly fitted or top-dose-only effect, or another doubt; inactive means no such curve, though single readings can be large; an effect the other way counts as inactive or inconclusive.

How the values were obtained:
[1] = target: Cytochrome P450 3A4 (Homo sapiens) (UniProt P08684); experiment: qHTS Assay for Inhibitors and Substrates of Cytochrome P450 3A4 (AID 884); further: nearly all actives have a fitted effect of over 50% in size; further: potency means the concentration at half of the fitted maximal effect
Outline: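 20 nM human CYP3A4 with 25 uM Luciferin-PPXE (at KM) in 200 mM KPO4, preincubated 10 min with compound; NADPH regeneration started a 60 min RT reaction. Luciferin detected by luminescence, normalized to 57 uM ketoconazole as full inhibition.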

[2] = Confirmation and Secondary Assay for Modulators of Hemoglobin Beta Chain Splicing at IVS2 654 locus (AID 910);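 further: per-well total GFP intensity by laser scanning cytometry after 2-day treatment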
Outline: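 HeLa cells stably carrying EGFP interrupted by mutant beta-globin IVS2-654 intron (CMV-driven) were treated with compound for 2 days at 37C; corrected splicing was scored as total peak GFP intensity per well (488 nm excitation, 500-520 nm emission).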

[3] = Confirmation and Secondary Assay for Modulators of Hemoglobin Beta Chain Splicing at IVS2 705 locus (AID 930);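 further: HeLa cells stably expressing the EGFP-705 splicing reporter; GFP fluorescence per well restored by corrected splicing of the IVS2-705 intron in EGFP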
Outline: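 Stable HeLa line with EGFP disrupted by mutant beta-globin intron 2 (705). Overnight attachment, then 2 days of compound at 37C, 5% CO2. Signal: peak GFP intensity summed over objects 5-250 µm.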

[4] = qHTS Assay for Lipid Storage Modulators (AID 1519; calls by dose curve); details: Drosophila S3 cells, BODIPY lipid droplet/cell ratio, laser cytometry, cells loaded with oleic acid; for activity change, negative = inhibition: at 57.5 µM (top of the series)
Outline: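 Cells seeded at 5,000 per well were treated with compounds over a concentration series and loaded with oleic acid (400 uM, as added). Lipid droplet fluorescence (488 nm excitation, 500-530 nm channel) was read by laser-scanning cytometry and normalized to 20 uM Triacsin C.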

[5] = target: Ubiquitin carboxyl-terminal hydrolase 1 (Homo sapiens) (UniProt O94782); experiment: Inhibitors of USP1/UAF1: Pilot qHTS (AID 504865);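 further: rhodamine fluorescence freed from ubiquitin-rhodamine substrate followed over time; top concentration of the series differs between compounds; nearly all actives have a fitted effect of over 35% in size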
Outline: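 Enzyme-free wells gave the negative control, while test wells held 1nM USP1/UAF1 preincubated with compound for 15 min at room temperature. Ub-Rho at 150nM final started the reaction, and fluorescence at 480/540 nm was recorded kinetically.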

[6] = target: Luciferin 4-monooxygenase (Photinus pyralis) (UniProt P08659); experiment: Biochemical firefly luciferase enzyme assay for NPC (AID 624030);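 further: purified P. pyralis luciferase at 10 nM with luciferin and ATP substrate; nearly all actives have a fitted effect of over 70% in size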
Outline: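 Counter-screen for direct inhibition of the luciferase enzyme by approved-drug library compounds, run at 10 nM enzyme in 50 mM Tris acetate (final). Luminescence was read within 5 min of enzyme-buffer addition and normalized to PTC124 versus DMSO (0%).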

[7] = target: DNA dC->dU-editing enzyme APOBEC-3G (Homo sapiens) (UniProt Q9HC16); experiment: qHTS for inhibitors of Vif-A3G interactions: Validation (AID 588379)
Outline: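 HeLa cells stably expressing Vif and A3G-eYFP, 700 cells/well, incubated overnight at 37 deg C, then exposed to compound overnight at 37 deg C. Inhibition of Vif-mediated degradation read as increased yellow fluorescence (Ex 488/Em 500-530) by laser-scanning cytometry.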

[8] = target: Cytochrome P450 3A4 (Homo sapiens) (UniProt P08684); experiment: qHTS Assay for Activators of Cytochrome P450 3A4 (AID 885); further: nearly all actives have a fitted effect of over 65% in size; further: potency means the concentration at half of the fitted maximal effect
Outline: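 Human CYP3A4 (20 nM) with Luciferin-PPXE at 25 uM (its KM) in 200 mM KPO4; 10 min compound preincubation, then NADPH regeneration and 60 min reaction at RT. Luciferin read by luminescence; normalized to 57 uM ketoconazole full inhibition.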

[9] = measured here: cell count channel max response
[10] = measured here: lipid channel max response

Cytochrome P450 3A4 (Homo sapiens), sequence (P08684 whole entry, looked up): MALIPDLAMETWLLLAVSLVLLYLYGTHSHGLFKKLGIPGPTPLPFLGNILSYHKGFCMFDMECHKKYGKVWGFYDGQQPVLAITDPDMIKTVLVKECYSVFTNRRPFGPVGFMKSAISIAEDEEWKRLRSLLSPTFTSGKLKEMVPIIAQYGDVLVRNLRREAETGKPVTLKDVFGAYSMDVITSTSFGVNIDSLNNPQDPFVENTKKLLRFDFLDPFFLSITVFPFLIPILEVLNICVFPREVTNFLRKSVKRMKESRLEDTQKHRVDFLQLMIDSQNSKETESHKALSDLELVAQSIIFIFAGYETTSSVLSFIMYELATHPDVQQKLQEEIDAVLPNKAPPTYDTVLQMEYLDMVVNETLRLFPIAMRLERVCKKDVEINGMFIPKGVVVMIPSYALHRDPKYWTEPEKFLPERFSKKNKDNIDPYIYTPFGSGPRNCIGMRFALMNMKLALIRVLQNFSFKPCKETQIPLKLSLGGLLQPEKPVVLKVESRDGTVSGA
Ubiquitin carboxyl-terminal hydrolase 1 (Homo sapiens), sequence (O94782 whole entry, looked up): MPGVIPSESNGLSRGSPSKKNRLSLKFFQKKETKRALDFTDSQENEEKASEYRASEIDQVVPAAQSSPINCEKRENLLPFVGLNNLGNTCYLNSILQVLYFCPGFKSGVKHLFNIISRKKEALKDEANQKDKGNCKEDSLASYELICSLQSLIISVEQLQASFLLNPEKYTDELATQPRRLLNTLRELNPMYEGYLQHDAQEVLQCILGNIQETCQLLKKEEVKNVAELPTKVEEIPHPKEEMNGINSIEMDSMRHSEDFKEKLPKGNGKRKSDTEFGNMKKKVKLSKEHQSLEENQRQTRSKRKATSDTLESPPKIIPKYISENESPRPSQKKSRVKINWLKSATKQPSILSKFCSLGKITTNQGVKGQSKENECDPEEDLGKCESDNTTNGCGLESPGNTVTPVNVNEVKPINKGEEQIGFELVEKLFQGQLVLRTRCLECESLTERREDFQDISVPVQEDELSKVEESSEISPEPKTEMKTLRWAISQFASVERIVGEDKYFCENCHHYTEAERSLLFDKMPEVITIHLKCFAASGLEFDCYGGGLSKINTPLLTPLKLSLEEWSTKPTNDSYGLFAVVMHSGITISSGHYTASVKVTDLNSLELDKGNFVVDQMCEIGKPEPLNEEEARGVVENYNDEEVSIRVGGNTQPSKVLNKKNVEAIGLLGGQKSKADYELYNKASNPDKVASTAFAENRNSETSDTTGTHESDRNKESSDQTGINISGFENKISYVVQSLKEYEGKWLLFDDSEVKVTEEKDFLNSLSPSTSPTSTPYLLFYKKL
DNA dC->dU-editing enzyme APOBEC-3G (Homo sapiens), sequence (Q9HC16 whole entry, looked up): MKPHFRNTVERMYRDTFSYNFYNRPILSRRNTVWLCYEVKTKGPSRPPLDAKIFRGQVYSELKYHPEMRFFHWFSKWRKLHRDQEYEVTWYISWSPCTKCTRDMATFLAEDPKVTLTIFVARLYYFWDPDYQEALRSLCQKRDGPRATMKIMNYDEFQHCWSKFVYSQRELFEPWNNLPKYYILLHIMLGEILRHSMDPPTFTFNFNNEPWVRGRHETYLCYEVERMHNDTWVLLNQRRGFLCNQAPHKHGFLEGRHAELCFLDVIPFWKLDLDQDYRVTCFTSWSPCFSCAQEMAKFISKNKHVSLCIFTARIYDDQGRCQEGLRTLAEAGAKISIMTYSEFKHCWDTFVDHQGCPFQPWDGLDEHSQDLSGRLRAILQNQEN
Luciferin 4-monooxygenase (Photinus pyralis), sequence (P08659 whole entry, looked up): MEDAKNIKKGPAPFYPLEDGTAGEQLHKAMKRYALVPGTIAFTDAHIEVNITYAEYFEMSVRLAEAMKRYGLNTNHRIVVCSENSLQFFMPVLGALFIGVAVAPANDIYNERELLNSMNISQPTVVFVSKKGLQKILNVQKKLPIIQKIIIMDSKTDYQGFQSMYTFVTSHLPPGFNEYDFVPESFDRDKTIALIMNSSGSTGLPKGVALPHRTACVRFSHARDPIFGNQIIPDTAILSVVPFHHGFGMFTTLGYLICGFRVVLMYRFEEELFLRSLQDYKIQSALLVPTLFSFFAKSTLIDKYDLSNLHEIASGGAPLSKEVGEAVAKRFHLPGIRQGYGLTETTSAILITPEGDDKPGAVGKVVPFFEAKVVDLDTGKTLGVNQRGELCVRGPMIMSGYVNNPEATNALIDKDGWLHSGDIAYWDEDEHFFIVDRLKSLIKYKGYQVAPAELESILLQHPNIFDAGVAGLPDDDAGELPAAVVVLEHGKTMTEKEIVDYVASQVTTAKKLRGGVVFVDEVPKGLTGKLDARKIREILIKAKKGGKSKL

Row | SMILES | Potency [1] | Potency [2] | Potency [3] | activity change, negative = inhibition [4] | max response [4, 9] [%] | max response [4, 10] [%] | Potency [5] | Potency [6] | outcome [7] | Potency [8]
1 | O=C(O)CCCCC1SCC2NC(=O)NC21 (stereo not drawn) | inactive | inactive | inactive | 0.834% (inactive) | 11.8 | 16 | inactive | inactive |  | 
2 | N[C@H](CO)Cc1cnc[nH]1 | inactive |  |  | 3.9% (inactive) | 11.7 | 15.8 | inactive |  | inactive | 
3 | COc1c(Cl)ccc(Cl)c1C(=O)O | inactive | inactive | inactive | 0.0476% (inactive) | -8.45 | -7.42 | inactive |  |  | 
4 | CCOC(=O)CCC(=O)O[C@H]1C(O[C@@H]2C(C)[C@H](O[C@H]3C[C@@](C)(OC)C(O)C(C)O3)C(C)C(=O)OC(CC)[C@@](C)(O)C(O)[C@H](C)C(=O)C(C)C[C@]2(C)O)OC(C)CC1N(C)C (stereo partly drawn) | 20 µM (active) | inactive | inactive | -0.5% (inactive) | 3.86 | 3.45 | inactive |  |  | inactive
5 | O=c1[nH]c(=O)n([C@@H]2O[C@H](CO)[C@@H](O)[C@H]2O)cc1Br | inactive |  |  | -8.5% (inactive) | -11.6 | -16.6 | inactive |  | inactive | 
6 | NC(=O)NCCC[C@H](N)C(=O)O | inactive |  |  | -0.41% (inactive) | -16.4 | -15.2 | inactive |  | inactive | 
7 | C/C=C(/C)C(=O)OC1Cc2c(ccc3ccc(=O)oc23)OC1(C)C (stereo not drawn) | inactive | inactive | inactive | 2.21% (inactive) | 9.88 | 14.5 | inactive |  |  | 15.8 µM (active)
8 | CC1=C(C2=C(C)C(C(C)C)C3=C(C(=O)C(O)C3O)C2O)C(O)C2=C(C(O)C(O)C2=O)C1C(C)C (stereo not drawn) | inactive |  |  | 1.34% (inactive) | 12.4 | 12.8 | inactive |  | inactive | 
9 | COc1ccc(-c2coc3cc(O)ccc3c2=O)c(OC)c1O | inactive | inactive | inactive | -3.58% (inactive) | 12.3 | 2.49 | inactive |  |  | 
10 | COC(=O)CC1C(C)(C)C(OC(C)=O)[C@@]2(O)C=C3C4CC(=O)OC(c5ccoc5)[C@]4(C)CCC3[C@@]1(C)C2=O (stereo partly drawn) | 7.94 µM (active) | inactive | inactive | 10.4% (inactive) | 10.1 | 21.8 | inactive |  |  | inactive
11 | COc1c(OC)c2occc2c2oc(=O)ccc12 | 10 µM (active) | inactive | inactive | 12.4% (inactive) | 0.397 | 12.4 | inactive |  |  | inactive
12 | CCCCCC(=O)Cc1cc(O)cc(O)c1C(=O)Oc1cc(CC(=O)CCCCC)c(C(=O)O)c(OC)c1 | 15.8 µM (active) | inactive | inactive | 4.27% (inactive) | 7.66 | 16.1 | inactive |  |  | inactive
13 | Nc1nc2[nH]c(=O)[nH]c2c(=O)[nH]1 | inactive | inactive | inactive | -0.21% (inactive) | 10.7 | 11.7 | inactive |  |  | 
14 | CC(=O)Oc1c(C)cccc1C(=O)O | inactive | inactive | inactive | 5.46% (inactive) | 15.6 | 23.9 | inactive |  |  | 
15 | O=c1cc(-c2ccccc2O)oc2cc(O)ccc12 | inactive | inactive | inactive | 8.08% (inactive) | 28.6 | 40 | inactive |  |  | 
16 | C=C1C2CC[C@@]3(C)C(c4ccoc4)OC(=O)C[C@@]13OC1CC(=O)C(C)(C)C(C(O)C(=O)OC)[C@]12C (stereo partly drawn) | 2.51 µM (active) | inactive | inactive | -0.848% (inactive) | 11.1 | 18.5 | inactive |  |  | inactive
17 | O=C1CC(c2ccc(O)c(O)c2)Oc2cc(O)cc(O)c21 (stereo not drawn) | 39.8 µM (active) |  | inactive | 17.7% (inactive) | -10.3 | 9.21 | inactive |  |  | inactive
18 | COC(=O)/C(C)=C/CC12OC(C)(C)C3CC(C=C4C(=O)c5cc6c(c(CCC(C)(C)Cl)c5OC431)OC1(C)CCC(=C(C)C)C6C1)C2=O (stereo not drawn) | inactive | inactive | inactive | 14.1% (inactive) | 7.63 | 20.5 | inactive |  |  | 
19 | CCN1CCN(C(=O)NC(C(=O)NC2C(=O)N3C2SC(C)(C)C3C(=O)O)c2ccccc2)C(=O)C1=O (stereo not drawn) | inactive | inactive | inactive | 7.43% (inactive) | -3.83 | 0.752 | inactive |  |  | 
20 | Cc1onc(-c2ccccc2)c1C(=O)NC1C(=O)N2C(C(=O)O)C(C)(C)S[C@@H]12 (stereo partly drawn) | inactive | inactive | inactive | 9.92% (inactive) | 9.88 | 24.8 | inactive |  |  | 
21 | Nc1nc2c(ncn2C2OC(CO)CC2O)c(=O)[nH]1 (stereo not drawn) | inactive | inactive | inactive | 6.37% (inactive) | 3.55 | 10.6 | inactive |  |  | 
22 | CC(=O)/C=C\C1[C@]2(C)CCCC(C)(C)C2CC[C@@]1(C)O (stereo partly drawn) | inactive | inactive | inactive | 3.07% (inactive) | -10.9 | -8.32 | inactive |  |  | 
23 | COc1cc2c(cc1OC)Cc1cc(OC)c(OC)cc1Cc1cc(OC)c(OC)cc1C2 | 12.6 µM (active) | inactive | inactive | -1.62% (inactive) | 2.54 | 2.42 | inactive |  |  | inactive
24 | COc1cccc2c1CCC1CC(=O)CC[C@@]21C (stereo partly drawn) | 15.8 µM (active) | inactive | inactive | 4.57% (inactive) | -12.9 | -5.49 | inactive |  |  | inactive
25 | O=c1cc(-c2cccc(O)c2)oc2ccc(O)cc12 | 3.98 µM (active) | inactive | inactive | 13.1% (inactive) | 3.49 | 17.7 | inactive |  |  | inactive
26 | COc1ccc(C(=O)c2ccccc2)c(O)c1O | inactive | inactive | inactive | 1.94% (inactive) | -24.4 | -18 | inactive |  |  | 
